# Source: the supplement of paper PMC8728848
# About 410 targets per protein were measured; listed, in parts, are those with the strongest signals and a random draw of the rest.
# Legend:
# Test in all cases: glycan array binding signal (z-score within array); higher = stronger binding
# Conditions in all cases: glycan notation: IUPAC condensed, linker removed
# [1] = tested on: Gal(b1-4)GlcNAc(b1-3)Gal(b1-4)GlcNAc(b1-3)Gal(b1-4)GlcNAc
# Method in brief: (§1)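 Columns mapping to the same glycan were averaged after glycan names were converted to IUPAC-condensed notation. The data come from 3228 arrays in the Consortium for Functional Glycomics database, limited to those with an available protein sequence. Binding is reported as a within-array Z-score averaged across arrays of one protein sequence and across linkers.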
# [2] = tested on: Gal(b1-4)GlcNAc(b1-3)Gal(b1-4)[Fuc(a1-3)GlcNAc(b1-6)]Gal(b1-4)Glc
# Method in brief: as §1
# [3] = tested on: Gal(b1-4)GlcNAc(b1-3)Gal(b1-4)GlcNAc(b1-3)Gal(b1-4)GlcNAc(b1-3)Gal(b1-4)GlcNAc(b1-3)Gal(b1-4)GlcNAc(b1-2)Man(a1-3)[Gal(b1-4)GlcNAc(b1-3)Gal(b1-4)GlcNAc(b1-3)Gal(b1-4)GlcNAc(b1-3)Gal(b1-4)GlcNAc(b1-3)Gal(b1-4)GlcNAc(b1-2)Man(a1-6)]Man(b1-4)GlcNAc(b1-4)[Fuc(a1-6)]GlcNAc
# Method in brief: as §1
# [4] = tested on: Gal(b1-4)GlcNAc(b1-3)Gal(b1-4)GlcNAc(b1-3)GalNAc
# Method in brief: as §1
# [5] = tested on: Gal(b1-4)GlcNAc(b1-3)Gal(b1-4)[Fuc(a1-3)]GlcNAc(b1-3)Gal(b1-4)[Fuc(a1-3)]GlcNAc
# Method in brief: as §1
# [6] = tested on: Gal(b1-4)GlcNAc(b1-3)GalNAc
# Method in brief: as §1
# [7] = tested on: Gal(b1-4)GlcNAc(b1-3)[Fuc(a1-3)GlcNAc(b1-6)]Gal(b1-4)Glc
# Method in brief: as §1
# [8] = tested on: Gal(b1-4)GlcNAc(b1-3)Gal(b1-4)GlcNAc(b1-3)Gal(b1-4)GlcNAc(b1-3)Gal(b1-4)GlcNAc(b1-3)Gal(b1-4)GlcNAc(b1-3)Gal(b1-4)GlcNAc(b1-2)Man(a1-3)[Gal(b1-4)GlcNAc(b1-3)Gal(b1-4)GlcNAc(b1-3)Gal(b1-4)GlcNAc(b1-3)Gal(b1-4)GlcNAc(b1-3)Gal(b1-4)GlcNAc(b1-3)Gal(b1-4)GlcNAc(b1-2)Man(a1-6)]Man(b1-4)GlcNAc(b1-4)GlcNAc
# Method in brief: as §1
# [9] = tested on: Gal(b1-4)GlcNAc(b1-6)[Gal(b1-3)]GalNAc
# Method in brief: as §1
# [10] = tested on: Gal(b1-4)GlcNAc(b1-3)Gal(b1-4)GlcNAc
# Method in brief: as §1
substance,measurement,setting,value
"SiiE (Salmonella typhimurium), A0A0H3NVH0",glycan array binding signal (z-score),[1],0.446
same,glycan array binding signal (z-score),[2],-0.187
AgI/II Vhelical-GFP (Streptococcus mutans),glycan array binding signal (z-score),[3],-0.113
same,glycan array binding signal (z-score),[4],6.41
Epa22,glycan array binding signal (z-score),[5],-0.575
same,glycan array binding signal (z-score),[6],-0.621
same,glycan array binding signal (z-score),[7],-0.173
"Wza (Escherichia coli), P0A930",glycan array binding signal (z-score),[1],2.94
AgI/IIC123-GFP (Streptococcus mutans),glycan array binding signal (z-score),[3],5
same,glycan array binding signal (z-score),[8],1.82
same,glycan array binding signal (z-score),[7],0.19
"GspB (Streptococcus gordonii), Q939N5",glycan array binding signal (z-score),[1],-0.783
same,glycan array binding signal (z-score),[9],-0.739
"BambL (Burhholderia ambifaria), Q0B4G1",glycan array binding signal (z-score),[10],-0.314
